Here are results for 19 compounds from PubChem BioAssay (Tox21).

Molecules are shown by their SMILES. “And” between values parts separate entries of the source, which are not always exact repeats. Equal entries are not always repeated. Results filed as inconclusive are left out. More than one record can exist for a structure, and the calls need not agree. The source made the active and inactive calls. The call rests on the fitted dose curve; in most records, active means well fitted curve in the direction sought with a large enough effect in the repeat runs; inconclusive means weak or mixed curves; inactive means no such curve, though single readings can be large; an effect the other way counts as inactive or inconclusive.

Test [1] is described as follows: A CellTox Green Cytotoxicity Assay to monitor cytotoxicity in HEK293 cells - 40 hour (AID 1224871). Further: nearly all actives have a fitted effect of over 45% in size. Further: potency means the concentration at half of the fitted maximal effect. The procedure, abridged:
(§1)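 Cytotoxicity was tracked continuously in HEK293 cells by a DNA-binding dye excluded from viable cells. Compounds were transferred in DMSO 5 h after seeding; fluorescence was recorded at intervals up to 40 h.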

A short description of test [2]: qHTS RealTime-Glo MT Cell Viability Assay in HEK293 cells - 16 hour (AID 1224872). Further: nearly all actives have a fitted effect of over 50% in size. Further: potency means the concentration at half of the fitted maximal effect. An outline of the steps:
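HEK293 cells seeded with NanoLuc/prosubstrate reagent, rested 5 h at 37 C, then dosed and kept at 37 C up to 40 h. Nonlytic real-time luminescence from viable cells read at 0, 8, 16, 24, 32 and 40 h.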
Background: Quantitative high-throughput screening tests each substance at several concentrations.

The nature of test [3]: qHTS RealTime-Glo MT Cell Viability Assay in HepG2 cells - 8 hour (AID 1224873). Further: nearly all actives have a fitted effect of over 55% in size. Further: potency means the concentration at half of the fitted maximal effect. An outline of the steps: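 Real-time viability: cells seeded at 600 per well together with NanoLuc and cell-permeant prosubstrate, compounds added after 5 h incubation. Luminescence tracked at 0, 8, 16, 24, 32 and 40 h of exposure.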
The nature of test [4]: qHTS RealTime-Glo MT Cell Viability Assay in HEK293 cells - 40 hour (AID 1224874). Further: nearly all actives have a fitted effect of over 50% in size. Further: potency means the concentration at half of the fitted maximal effect. Particulars: RealTime-Glo luminescence; max response: stronger effect = lower value. The procedure, abridged: (§2)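 Nonlytic bioluminescent viability monitoring. HEK293 at 600 cells/well with reagent; 5 h settle; compound transfer by pintool; plates held at 37 C and read at set time points.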
Test [5] can be described thus: A CellTox Green Cytotoxicity Assay to monitor cytotoxicity in HEK293 cells - 24 hour (AID 1224875). Further: nearly all actives have a fitted effect of over 45% in size. Further: potency means the concentration at half of the fitted maximal effect. An outline of the steps:
as §1

A short description of test [6]: A CellTox Green Cytotoxicity Assay to monitor cytotoxicity in HepG2 cells - 16 hour (AID 1224876). Further: nearly all actives have a fitted effect of over 45% in size. Further: potency means the concentration at half of the fitted maximal effect. The procedure, abridged: (§3)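 Real-time, homogeneous cytotoxicity readout: dead-cell DNA staining by CellTox Green in HepG2 monolayers, fluorescence measured at timed intervals up to 40 h of continuous compound exposure.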
Test [7] in a line: qHTS RealTime-Glo MT Cell Viability Assay in HepG2 cells - 32 hour (AID 1224877). Further: nearly all actives have a fitted effect of over 55% in size. The procedure, abridged:
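HepG2 cells (600/well) were dispensed with RealTime-Glo reagents, incubated 5 h at 37 °C, then treated with compounds in DMSO for up to 40 h. Nonlytic NanoLuc luminescence reflecting viable cells was read at each stated time point.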

The nature of test [8]: A CellTox Green Cytotoxicity Assay to monitor cytotoxicity in HepG2 cells - 24 hour (AID 1224878). Further: nearly all actives have a fitted effect of over 45% in size. Further: potency means the concentration at half of the fitted maximal effect. The procedure, abridged:
as §3

Test [9] can be described thus: A CellTox Green Cytotoxicity Assay to monitor cytotoxicity in HepG2 cells - 40 hour (AID 1224879). Further: nearly all actives have a fitted effect of over 40% in size. Further: potency means the concentration at half of the fitted maximal effect. An outline of the steps:
as §3

A short description of test [10]: qHTS RealTime-Glo MT Cell Viability Assay in HEK293 cells - 0 hour (AID 1224880). An outline of the steps: as §2
On the % scale 0 is the no-effect control and ±100 the full control effect.

Take `COP(=S)(OC)Oc1ccc(S(=O)(=O)N(C)C)cc1`: the Potency result in test [1], in [2], in [3], in test [5], in test [6] and in [7] was “inactive” throughout. For the same compound, the Potency entry in test [8], in test [9] and in [10] was “inactive” each time. Besides, the max response in [4] was -18.5% (inactive) and -16.7% (inactive).

As to `CC1(C)C(C(=O)OC(C#N)c2cccc(Oc3ccccc3)c2)C1(C)C` (stereo unspecified), the Potency entry in [1], in test [2], in test [3], in test [5], in test [6] and in [7] was “inactive” each time. In addition, the Potency result in [9] and in [10] was “inactive” each time. In addition, the Potency in test [4] is 22 µM (active). The max response in [4] is -25.9% (inactive).

As to `Clc1ccc(C(Cl)(Cl)Cl)cc1`, the Potency entry in test [1], in test [2], in test [3], in test [5], in test [6] and in [9] was “inactive” throughout. Further, the Potency entry in test [10] is “inactive”. In addition, the max response in [4] was -12.2% (inactive) and -12.9% (inactive).

On to `CCCCC(C#N)(Cn1cncn1)c1ccc(Cl)cc1` (stereo unspecified), for which the Potency result in test [1], in test [2], in test [3], in [5], in test [6] and in test [7] was “inactive” each time. Also, the Potency result in [8] and in test [10] was “inactive” in each case.

With `Clc1cccc(Cl)c1`, the Potency result in test [1], in test [2], in test [3], in test [5], in [6] and in [8] was “inactive” in each case. Besides, the Potency result in test [9] and in test [10] was “inactive” in each case. Further, the max response in test [4] is 0.4% (inactive) and 0.365% (inactive).

Regarding `CSc1nc(NC(C)C)nc(NC(C)C)n1`, the Potency result in test [1], in test [2], in test [5], in test [6], in [7] and in test [8] was “inactive” in each case. The Potency result in [9] and in test [10] was “inactive” throughout. In addition, in test [4], the max response was -22.1% (inactive).

`[CH3][Sn]([Cl])([Cl])[Cl]`: the Potency result in test [1], in test [2], in test [5], in [6], in test [7] and in test [8] was “inactive” throughout. The Potency entry in [9] and in test [10] was “inactive” in each case. Also, in test [4], the max response is 17% (inactive) and 3.42% (inactive).

With `ClCC(Cl)CCl`, the Potency result in test [1], in test [2], in [3], in [5], in test [6] and in test [9] was “inactive” throughout. Also, the Potency entry in [10] was “inactive”. The max response in test [4] was 3.83% (inactive) and -1.84% (inactive).

As for `CC(O)CN(CC(C)O)CC(C)O` (stereo unspecified), the Potency entry in test [1], in test [2], in [3], in test [5], in test [6] and in test [8] was “inactive” throughout. Further, the Potency result in [9] and in test [10] was “inactive” each time. For the same compound, the max response in [4] was 2.85% (inactive) and 7.82% (inactive).

As to `CCC1(c2ccc(N)cc2)CCC(=O)NC1=O` (stereo unspecified), the Potency entry in test [1], in test [2], in [5], in test [6], in test [7] and in test [8] was “inactive” in each case. For the same compound, the Potency result in test [9] and in [10] was “inactive” in each case. Besides, the max response in [4] was 6.38% (inactive).

For the compound `CC(C)(c1ccccc1)c1ccc(O)cc1`, the Potency is 24.3 µM (active) and 27.5 µM (active) in test [1]; 48.6 µM (active) and 30.9 µM (active) in [2]; “inactive and 49 µM (active)” in [3]; 43.3 µM (active) and 27.5 µM (active) in test [4]; 21.7 µM (active) and 43.6 µM (active) in [5]; 24.5 µM (active) in [6]. Besides, the Potency in [8] was 48.6 µM (active) and 21.9 µM (active); in test [9], 48.6 µM (active) and 24.5 µM (active). Besides, the Potency entry in test [10] was “inactive”.

For `ClCc1ccccn1`, the Potency result in test [1], in test [2], in test [5], in test [6], in test [7] and in test [8] was “inactive” each time. The Potency entry in test [9] and in [10] was “inactive” each time. The max response in test [4] was 0.166% (inactive) and 14.2% (inactive).

Turning to `CC[n+]1c(-c2ccccc2)c2cc(N)ccc2c2ccc(N)cc21`, the Potency result in test [1], in test [3], in test [5], in test [6], in test [9] and in [10] was “inactive” in each case. The Potency in [2] was 17.3 µM (active) and 23.9 µM (active); in [4], 3.45 µM (active) and 2.13 µM (active).

As to `CNC(=O)Oc1cccc2c1OC(C)(C)C2`, the Potency result in test [1], in test [2], in test [5], in test [6], in [7] and in test [8] was “inactive” each time. Besides, the Potency result in test [9] and in test [10] was “inactive” throughout. The max response in test [4] is -0.656% (inactive) and 0.539% (inactive).

As to `COc1ccc(O)c(C(C)(C)C)c1`, the Potency result in test [1], in test [2], in test [3], in test [5], in test [6] and in [7] was “inactive” each time. Also, the Potency result in test [10] is “inactive”. The max response in test [4] is -6.92% (inactive) and 11.9% (inactive).

Take `CCNc1nc(Cl)nc(NC(C)(C)C#N)n1`: the Potency result in [1], in test [2], in test [3], in test [5], in test [6] and in test [8] was “inactive” throughout. Moreover, the Potency entry in test [9] and in [10] was “inactive” in each case. Further, the max response in test [4] was -8.64% (inactive) and -8.88% (inactive).

Consider `CC(C)(c1ccc(OCC2CO2)cc1)c1ccc(OCC2CO2)cc1` (stereo unspecified), for which the Potency entry in [1], in test [2], in test [3], in test [5], in [6] and in test [9] was “inactive” each time. Moreover, the Potency entry in [10] is “inactive”. For the same compound, the max response in [4] is -0.153% (inactive).

With `C=CC(=O)OCC(CC)(COC(=O)C=C)COC(=O)C=C`, the Potency in test [1] is 4.48 µM (active) and 7.76 µM (active); in test [2], 6.33 µM (active) and 12.3 µM (active); in [3] it was 22.5 µM (active) and 9.77 µM (active); in test [4], 3.56 µM (active) and 9.77 µM (active); in test [9], 12.6 µM (active). Moreover, the Potency entry in test [5], in test [6] and in test [10] was “inactive” in each case.

Regarding `O=C(O)c1nn(Cc2ccc(Cl)cc2Cl)c2ccccc12`, the Potency result in [1], in test [2], in test [3], in test [5] and in test [10] was “inactive” throughout. Besides, in [4], the max response is -3.1% (inactive) and 1.84% (inactive). Moreover, the Potency entry in test [6] is “inactive and 95.2 nM (active)”; in test [8], “inactive and 107 nM (active)”; in [9], “inactive and 95.2 nM (active)”.
